Screening data (PubChem BioAssay)
This is a sample that favours compounds with a hit; in the whole collection about 4.1% have one here.
DAX1 inh-1: DAX1 (NR0B1) inhibitors, primary screen, cell-based, HEK293, Gal4-DAX1, luciferase luminescence | inhibition, % at 6.75 µM | Nuclear receptor subfamily 0 group B member 1 (Homo sapiens), P51843 | HEK293 Gal4-DAX1 luciferase reporter | AID 504766, 2011 | 340,000 compounds, 0.99% hits;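 active = inhibition above the mean over all tested compounds plus 3 SD, cut at about 4.2% in these data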;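 note: 0% = DAX1-transfected cells with DMSO and 100% = empty-vector control cells with DMSO; inhibition shows as a rise in luminescence from relieved DAX1 repression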
DAX1 inh-2: DAX1 (NR0B1) inhibitors on StAR promoter, primary screen, cell-based, luminescence, SF-1 (NR5A1), full-length DAX-1. HEK293T StAR-luciferase reporter, SF-1/DAX-1 repression relief. inhibition, % at 6.8 µM. 370,000 compounds, 1.1% hits;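 active = inhibition above the mean over all tested compounds plus 3 SD, cut at about 3.6% in these data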;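 note: 0% = DAX-1 cells with DMSO and 100% = cells lacking DAX-1 with DMSO; higher inhibition means more luminescence from relief of DAX-1 repression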
ssDAF-12 act: S. stercoralis DAF-12 nuclear receptor activators, primary screen, cell-based, luminescence, HEK293, GRIP1 co-expression, lit1-tk-luc; Nuclear hormone receptor DAF-12 (Strongyloides stercoralis); HEK293 ssDAF-12/GRIP1 lit1-tk-luc reporter; % of 3 µM dafachronic acid response; activation, % at 6.8 µM; 370,000 compounds, 1% hits; AID 652126, 2013;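 active = activation above the mean over all tested compounds plus 3 SD, cut at about 0.9% in these data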;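 note: 0% = DMSO-only wells and 100% = 3 µM delta7-dafachronic acid wells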
hcDAF12 agonist: H. contortus DAF-12 nuclear receptor activators, primary screen, cell-based, luminescence, HEK293, lit1-tk-luc reporter | 370,000 compounds, 1.4% hits | activation, % at 6.8 µM | HEK293 hcDAF-12 lit1-tk-luc reporter; 0% DMSO, 100% Δ7-dafachronic acid | AID 652067, 2013;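 active = activation above the mean of all tested compounds plus 3 SD, cut at about 5.5% in these data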;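 note: 100% = response to 3 µM Δ7-dafachronic acid high control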
hgDAF-12 ag: H. glycines DAF-12 receptor agonists, primary screen, cell-based, luminescence, HEK293, GAL4 fusion, UAS-luciferase; HEK293 GAL4-hgDAF12 UAS-luciferase reporter, agonist luminescence; normalized to butyrate control; activation, % at 6.8 µM; 370,000 compounds, 1.8% hits; AID 687014, 2013;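 active = activation above a cutoff set at the mean of all screened compounds plus 3 SD, cut at about 10% in these data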;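 note: 0% = DMSO wells and 100% = sodium butyrate wells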
DAX1 conf: DAX1 (NR0B1) inhibitors relieving SF-1 repression, confirmation, cell-based, luminescence, HEK293T, full-length DAX-1, SF-1 activated StAR promoter; shares compounds with DAX1 inh-2; HEK293T StAR-promoter luciferase reporter, SF-1/DAX-1 repression; inhibition, % at 6.8 µM; 2,400 compounds, 87% hits; AID 652134, 2013;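 active = inhibition above the average of every tested compound plus 3 SD, cut at about 3.8% in these data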;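 note: 0% = DAX-1 cells with DMSO and 100% = no DAX-1 control cells with DMSO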
Target sequence (P51843 whole entry, looked up): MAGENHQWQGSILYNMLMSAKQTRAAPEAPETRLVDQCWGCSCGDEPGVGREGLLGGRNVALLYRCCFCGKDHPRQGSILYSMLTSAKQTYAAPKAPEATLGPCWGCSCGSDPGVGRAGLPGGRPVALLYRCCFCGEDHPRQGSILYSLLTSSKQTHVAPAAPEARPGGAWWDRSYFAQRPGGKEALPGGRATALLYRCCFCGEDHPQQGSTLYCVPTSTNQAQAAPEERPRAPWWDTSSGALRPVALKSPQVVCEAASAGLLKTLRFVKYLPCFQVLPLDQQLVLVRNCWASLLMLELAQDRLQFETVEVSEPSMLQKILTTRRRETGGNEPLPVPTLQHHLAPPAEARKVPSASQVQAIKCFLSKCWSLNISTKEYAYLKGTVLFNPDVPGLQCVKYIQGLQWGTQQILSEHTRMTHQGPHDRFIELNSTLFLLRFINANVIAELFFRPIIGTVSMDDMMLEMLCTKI
SF1 AF2mut Luc: StAR reporter signal changes without DAX1, counter-screen for DAX1 inhibitor project, cell-based, luminescence, AF-2 mutant SF-1, transactivation; 2,400 compounds, 78% hits; inhibition, % at 6.8 µM; HEK293 StAR-luciferase, SF-1 AF2 mutant; shares compounds with DAX1 inh-2; AID 652136, 2013;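 active = inhibition above the mean of all tested compounds plus 3 SD, cut at about 3% in these data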;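 note: 0% = DAX-1 transfected cells with DMSO and 100% = cells without DAX-1 with DMSO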
* hit, by the source's call; x = not tested or not shown.

SMILES	DAX1 inh-1	DAX1 inh-2	ssDAF-12 act	hcDAF12 agonist	hgDAF-12 ag	DAX1 conf	SF1 AF2mut Luc
COc1ccc(NC(=O)/C=C/c2ccco2)cn1	-0.1	1.6	-0.6	2.7	8.5	x	x
O=C(Nc1ccc(Cl)cc1)OC[C@@H]1CSCCS(=O)(=O)N1	x	5.0*	-0.3	0.2	0.9	1.6	0.5
Oc1ccc(C[C@H]2CNC(=S)N2CC2CCCN2C[C@H](Cc2ccccc2)N2C[C@H](Cc3ccc(O)cc3)N(CC3CCCCCC3)C2=S)cc1 (stereo partly specified)	-1.0	4.9*	-1.3	-0.4	-1.2	1.6	0.9
COC(=O)c1cc2c(c3c4cc(C)ccc4n(S(=O)(=O)c4ccc(OC)cc4)c13)C(=O)N(C)C2	x	-1.5	0.6	0.2	2.1	x	x
CCOC1=C2CN(S(=O)(=O)c3ccc(C)cc3)[C@@H](c3cccs3)C[C@H]2[C@H]2C(=O)N(c3ccccc3)C(=O)[C@H]2C1	x	4.5*	-1.4	-0.7	0.6	-3.0	-0.8
CCOC(=O)c1c(C)c(C(=O)Nc2ccc3c(c2)OCO3)c(C)n1C	0.4	-0.3	-1.2	0.4	2.6	x	x
CC(=O)c1c(C)[nH]c(C(=O)Nc2ccccn2)c1C	0.3	7.5*	-0.1	2.0	7.5	9.1*	6.3*
Cc1ccccc1C1CC(c2ccccc2OC(F)F)Nc2ncnn21 (stereo unspecified)	-0.6	0.1	-1.3	0.9	-1.1	x	x
COc1ccccc1-n1cnnc1SCC(=O)Nc1cccnc1Cl	0.0	-0.3	-1.5	0.8	2.3	x	x
CC(C)N1CCC(C)(C(=O)Nc2cccc(Oc3ccccc3)c2)C1 (stereo unspecified)	x	-0.6	-1.1	0.8	-1.7	x	x
COc1ccc(Nc2nc3ccccc3s2)cc1	4.3*	5.5*	0.4	3.9	26.8*	12.2*	7.3*
COc1cccc(Cn2cc(COC(=O)N3CCOCC3)nn2)c1	x	0.8	-1.0	-3.2	-0.6	x	x
COc1cccc(NC(=O)n2ccc3ccc(-c4ccc5ccn(C(=O)Nc6cccc(OC)c6)c5c4)cc32)c1	x	-2.5	-0.9	-0.8	-0.9	x	x
CCc1ccccc1NC(=O)C/C(C)=N/NC(=O)COc1ccccc1C	-0.4	0.0	-0.6	0.3	1.0	x	x
C[C@H](NS(=O)(=O)c1ccc(Cl)cc1)C(=O)OCC(=O)Nc1cc(S(=O)(=O)N2CCOCC2)ccc1Cl	-0.3	7.7*	-0.7	-0.2	0.7	0.5	0.3
O=C(Nc1ccc(Br)cc1)N1CCCCCC1	1.0	7.2*	0.2	0.8	6.7	4.8*	3.3*
O=C(CSc1nc2[nH]c(=O)cc(O)c2s1)Nc1ccc(Br)cc1	1.0	8.7*	-1.1	-0.3	-0.5	0.1	0.2
Cc1cc(C(=O)N2CCC2(C)C(=O)NCC(C)(C)C)nn1C (stereo unspecified)	x	0.0	0.2	-0.5	-0.9	x	x
CC(C)c1ccc2nc(N)sc2c1	2.6	5.9*	-0.6	5.8*	10.9*	11.0*	6.6*
NC(=O)c1sc2nc(-c3ccco3)ccc2c1N	-0.1	0.5	-1.4	-0.2	3.3	x	x
